# In article doi:10.1101/2025.02.07.636106:
# Target: Sodium/potassium-transporting ATPase subunit beta-3 (UniProt P54709)
# Experiment: cross-link between two proteins; co-fractionation; cross-linking mass spectrometry
substance,measurement,value
"Sodium/potassium-transporting ATPase subunit alpha-1, P05023",listed as a hit,yes
